Records with an inconclusive call do not appear. Active and inactive are the calls of the source. Unless noted, calls come from the whole dose curve; as a rule, active = well fitted curve in the direction sought with a large enough effect in the repeat runs; inconclusive = weak or mixed curves; inactive = no such curve, though single readings can be large; an effect the other way counts as inactive or inconclusive.
How the values were obtained:
[1] = qHTS assay to identify small molecule agonists of the peroxisome proliferator-activated receptor delta (PPARd) signaling pathway - cell viability counter screen (AID 743211); note: % is set by controls: 0 for no effect and ±100 for the full control effect; nearly all actives have a fitted effect of over 55% in size
Procedure, shortened: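 Read-out: CellTiter-Glo luminescence, 30 min RT, measured in the same wells as the beta-lactamase reporter. Cells: GeneBLAzer PPAR delta UAS-bla HEK293H, 3000 cells/well, compound exposure 17 h at 37C.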

[2] = biological target: Peroxisome proliferator-activated receptor delta (Homo sapiens) (UniProt Q03181); experiment: qHTS assay to identify small molecule agonists of the peroxisome proliferator-activated receptor delta (PPARd) signaling pathway (AID 743212; calls by dose curve; note: % is set by controls: 0 for no effect and ±100 for the full control effect)
Procedure, shortened: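 HEK293H PPARd-bla cells; 5 h preincubation 37 C/5% CO2; compound (DMSO) 37 C; LiveBLAzer B/G FRET substrate 2 h RT; fluorescence intensity.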

[3] = qHTS assay to identify small molecule antagonists of the peroxisome proliferator-activated receptor delta (PPARd) signaling pathway - cell viability counter screen (AID 743213); note: % is set by controls: 0 for no effect and ±100 for the full control effect; nearly all actives have a fitted effect of over 50% in size
Procedure, shortened: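 PPARd-bla HEK293H cells were treated with compounds plus agonist L165041 (300 nM final) for 17 h at 37 C. Viability was then read in the same wells by CellTiter-Glo luminescence after 30 min at room temperature.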

[4] = biological target: Peroxisome proliferator-activated receptor delta (Homo sapiens) (UniProt Q03181); experiment: qHTS assay to identify small molecule antagonists of the peroxisome proliferator-activated receptor delta (PPARd) signaling pathway (AID 743215; active = well fitted inhibition curve with a large enough effect in the signal ratio in the repeat runs, not every such curve was filed as active; the % refers to the signal ratio;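 note: cells stimulated with agonist L165041 at 300 nM final during compound exposure; series mostly up to about 62 µM; % is set by controls: 0 for no effect and ±100 for the full control effect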)
Procedure, shortened: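 PPARd UAS-bla HEK293H cells were pre-incubated 5 h at 37 C, then given test compounds in DMSO plus agonist L165041 (300 nM final). After 17 h at 37 C, beta-lactamase FRET substrate was added; fluorescence read after 2 h at room temperature.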

[5] = biological target: Bile acid receptor (Homo sapiens) (UniProt Q96RI1); experiment: qHTS assay to identify small molecule antagonists of the farnesoid-X-receptor (FXR) signaling pathway (AID 743217; active = well fitted inhibition curve with a large enough effect in the signal ratio in the repeat runs, not every such curve was filed as active; the % refers to the signal ratio; note: % is set by controls: 0 for no effect and ±100 for the full control effect)
Procedure, shortened: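 FXR-UAS-bla HEK 293T cells pre-incubated 5 h at 37 °C, then exposed to compounds with chenodeoxycholic acid (50 uM final) for 16 h at 37 °C. Beta-lactamase reporter read by LiveBLAzer B/G FRET substrate fluorescence after 2 h at room temperature.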

[6] = biological target: Bile acid receptor (Homo sapiens) (UniProt Q96RI1); experiment: qHTS assay to identify small molecule agonists of the farnesoid-X-receptor (FXR) signaling pathway (AID 743220; active = well fitted activation curve with a large enough effect in the signal ratio in the repeat runs, not every such curve was filed as active; the % refers to the signal ratio; note: % is set by controls: 0 for no effect and ±100 for the full control effect)
Procedure, shortened: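 Beta-lactamase reporter under UAS control in GeneBLAzer FXR HEK 293T cells (5000/well) measured with LiveBLAzer FRET substrate after 2 h at room temperature. Compound exposure lasted 16 h at 37C.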

[7] = qHTS assay to identify small molecule antagonists of the farnesoid-X-receptor (FXR) signaling pathway - cell viability counter screen (AID 743221; active = well fitted cell-killing curve with a large enough effect in the repeat runs, not every such curve was filed as active; note: % is set by controls: 0 for no effect and ±100 for the full control effect; nearly all actives have a fitted effect of over 50% in size)
Procedure, shortened: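 HEK 293T FXR-bla cells, 5 h pre-incubation; compound + CDCA 50 uM final, 16 h, 37 C; beta-lactamase FRET read first, then CellTiter-Glo luminescence, 30 min RT.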

[8] = biological target: Vitamin D3 receptor (Homo sapiens) (UniProt P11473); experiment: qHTS assay to identify small molecule antagonists of the vitamin D receptor (VDR) signaling pathway (AID 743223; active = well fitted inhibition curve with a large enough effect in the signal ratio in the repeat runs, not every such curve was filed as active; the % refers to the signal ratio; note: % is set by controls: 0 for no effect and ±100 for the full control effect)
Procedure, shortened: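 Beta-lactamase reporter read-out: FRET substrate fluorescence after 2 h at room temperature, following 16 h exposure of VDR-bla cells to test compound plus 3 nM (final) 1alpha,25-dihydroxyvitamin D3 agonist at 37C.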

[9] = qHTS assay to identify small molecule agonists of the vitamin D receptor (VDR) signaling pathway - cell viability counter screen (AID 743224); note: series mostly up to about 63 µM; % is set by controls: 0 for no effect and ±100 for the full control effect; nearly all actives have a fitted effect of over 50% in size
Procedure, shortened: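 VDR-bla cells were preincubated 4 h at 37C/5% CO2, then exposed to compounds for 16 h. After the 2 h room-temperature bla FRET read, CellTiter-Glo was added to the same wells and luminescence read after 30 min.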

[10] = qHTS assay to identify small molecule agonists of the NFkB signaling pathway (AID 1159509; active = well fitted curve in the direction sought with a large enough effect in the signal ratio in the repeat runs, not every such curve was filed as active; the % refers to the signal ratio)
Procedure, shortened: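 ME-180 NFkB-bla, 2,000 cells/well, overnight plating; cpd pinned in DMSO, 5 h 37 C; B/G FRET substrate 1.5 h RT; ex 405, em 460/530 nm.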

[11] = qHTS assay to identify small molecule agonists of the NFkB signaling pathway - cell viability counter screen (AID 1159515; calls by dose curve; note: series mostly up to about 61 µM; % is set by controls: 0 for no effect and ±100 for the full control effect; nearly all actives have a fitted effect of over 55% in size)
Procedure, shortened: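 NFkB-bla ME-180 cells, 2,000/well, were plated overnight at 37 C, 5% CO2, then exposed to compounds in DMSO for 5 hr. After the bla FRET read, CellTiter-Glo was added to the same wells; luminescence was read after 30 min at room temperature.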

[12] = qHTS assay to identify small molecule agonists of the endoplasmic reticulum stress response signaling pathway (AID 1159516; active = well fitted activation curve with a large enough effect in the signal ratio in the repeat runs, not every such curve was filed as active; the % refers to the signal ratio; note: % is set by controls: 0 for no effect and ±100 for the full control effect)
Procedure, shortened: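 CellSensor ESRE-bla HeLa cells, carrying a beta-lactamase reporter driven by the ER stress response element, were plated overnight and exposed to compounds for 5 hr at 37 C. Reporter activity was read as FRET substrate fluorescence after 2 hr at room temperature.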

[13] = qHTS assay to identify small molecule agonists of the endoplasmic reticulum stress response signaling pathway - cell viability counter screen (AID 1159517; calls by dose curve; note: series mostly up to about 61 µM; % is set by controls: 0 for no effect and ±100 for the full control effect; nearly all actives have a fitted effect of over 50% in size)
Procedure, shortened: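 HeLa cells carrying an ESRE-driven beta-lactamase reporter receive compound for 5 hr at 37 C. Cell viability is then gauged with CellTiter-Glo by luminescence, 30 min at room temperature.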

[14] = qHTS assay to identify small molecule antagonists of the retinoid-related orphan receptor gamma (ROR-gamma) signaling pathway - cell viability counter screen (AID 1159520)
Procedure, shortened: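 Cytotoxicity was read from cellular ATP (CellTiter-Glo luminescence) after 16 hr at 37 C with 1 uM doxycycline induction. The inducer was added 2 hr after compound transfer to Tet-on ROR gamma CHO cells.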

[15] = biological target: Nuclear receptor ROR-gamma (Homo sapiens) (UniProt P51449); experiment: qHTS assay to identify small molecule antagonists of the retinoid-related orphan receptor gamma (ROR-gamma) signaling pathway (AID 1159521)
Procedure, shortened: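 Luminescence readout (ONE-Glo, 30 min RT) after 16 h doxycycline induction; loss of signal scored as antagonism. CHO cells with TET-inducible RORγ and RORE-LUC reporter; compounds added 2 h before 1 uM final doxycycline.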

[16] = qHTS assay to identify small molecule agonists of the AP-1 signaling pathway - cell viability counter screen (AID 1159525; calls by dose curve; note: nearly all actives have a fitted effect of over 55% in size)
Procedure, shortened: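 Luminescent ATP readout (Cell Titer Glo, 30 min RT), normalised to DMSO and tetra n-octyl ammonium bromide controls. Cells were ME-180 AP-1-bla in 0.5% dialyzed FBS Opti-MEM, with a 5 h, 37 °C compound exposure.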

[17] = qHTS assay to identify small molecule agonists of the AP-1 signaling pathway (AID 1159526; calls by dose curve; note: % is set by controls: 0 for no effect and ±100 for the full control effect)
[18] = qHTS assay to identify small molecule agonists of the farnesoid-X-receptor (FXR) signaling pathway - cell viability counter screen (AID 743218); note: % is set by controls: 0 for no effect and ±100 for the full control effect; nearly all actives have a fitted effect of over 45% in size
Procedure, shortened: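 FXR-UAS-bla HEK 293T cells, plated 5 h at 37 C, were exposed to compounds for 16 h at 37 C. CellTiter-Glo was then added to the same wells as the bla readout; luminescence read after 30 min at room temperature.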

[19] = biological target: Vitamin D3 receptor (Homo sapiens) (UniProt P11473); experiment: qHTS assay to identify small molecule agonists of the vitamin D receptor (VDR) signaling pathway (AID 743222; calls by dose curve; note: % is set by controls: 0 for no effect and ±100 for the full control effect)
Procedure, shortened: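 VDR-bla cells were plated 4 h at 37C/5% CO2, then exposed to compounds in DMSO for 16 h. After LiveBLAzer B/G FRET substrate addition and 2 h at room temperature, beta-lactamase reporter fluorescence was read.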

[20] = qHTS assay to identify small molecule antagonists of the vitamin D receptor (VDR) signaling pathway - cell viability counter screen (AID 743225)
Procedure, shortened: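 Viability counter screen run in the same wells as the beta-lactamase reporter assay: HEK 293T VDR-UAS-bla cells, 16 h compound exposure at 37C with 3 nM (final) 1-alpha,25-dihydroxyvitamin D3. CellTiter-Glo luminescence, 30 min, room temperature.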

Chain of Peroxisome proliferator-activated receptor delta (Homo sapiens) (Q03181 whole entry, looked up): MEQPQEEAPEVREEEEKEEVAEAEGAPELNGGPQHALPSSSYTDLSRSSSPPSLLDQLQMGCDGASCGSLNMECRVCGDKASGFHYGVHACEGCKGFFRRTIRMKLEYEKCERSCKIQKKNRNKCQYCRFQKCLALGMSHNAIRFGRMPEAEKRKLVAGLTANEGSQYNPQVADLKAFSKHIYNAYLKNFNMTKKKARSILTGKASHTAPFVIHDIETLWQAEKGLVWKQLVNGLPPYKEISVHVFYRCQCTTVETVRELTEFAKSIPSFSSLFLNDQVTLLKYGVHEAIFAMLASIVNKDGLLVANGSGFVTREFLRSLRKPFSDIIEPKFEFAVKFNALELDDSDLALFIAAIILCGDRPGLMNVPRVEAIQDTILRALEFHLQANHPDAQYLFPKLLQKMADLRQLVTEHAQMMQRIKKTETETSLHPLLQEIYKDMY
Chain of Bile acid receptor (Homo sapiens) (Q96RI1 whole entry, looked up): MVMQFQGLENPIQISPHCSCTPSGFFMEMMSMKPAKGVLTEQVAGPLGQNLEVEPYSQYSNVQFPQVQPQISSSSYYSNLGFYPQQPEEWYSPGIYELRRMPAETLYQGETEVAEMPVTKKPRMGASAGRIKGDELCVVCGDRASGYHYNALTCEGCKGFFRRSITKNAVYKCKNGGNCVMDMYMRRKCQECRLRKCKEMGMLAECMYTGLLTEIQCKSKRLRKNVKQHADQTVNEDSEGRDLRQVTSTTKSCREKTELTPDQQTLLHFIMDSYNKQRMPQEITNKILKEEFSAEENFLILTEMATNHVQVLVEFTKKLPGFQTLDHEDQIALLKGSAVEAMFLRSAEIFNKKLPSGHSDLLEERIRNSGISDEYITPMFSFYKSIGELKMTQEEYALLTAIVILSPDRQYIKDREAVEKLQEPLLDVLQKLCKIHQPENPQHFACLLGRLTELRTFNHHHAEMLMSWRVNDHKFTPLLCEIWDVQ
Chain of Vitamin D3 receptor (Homo sapiens) (P11473 whole entry, looked up): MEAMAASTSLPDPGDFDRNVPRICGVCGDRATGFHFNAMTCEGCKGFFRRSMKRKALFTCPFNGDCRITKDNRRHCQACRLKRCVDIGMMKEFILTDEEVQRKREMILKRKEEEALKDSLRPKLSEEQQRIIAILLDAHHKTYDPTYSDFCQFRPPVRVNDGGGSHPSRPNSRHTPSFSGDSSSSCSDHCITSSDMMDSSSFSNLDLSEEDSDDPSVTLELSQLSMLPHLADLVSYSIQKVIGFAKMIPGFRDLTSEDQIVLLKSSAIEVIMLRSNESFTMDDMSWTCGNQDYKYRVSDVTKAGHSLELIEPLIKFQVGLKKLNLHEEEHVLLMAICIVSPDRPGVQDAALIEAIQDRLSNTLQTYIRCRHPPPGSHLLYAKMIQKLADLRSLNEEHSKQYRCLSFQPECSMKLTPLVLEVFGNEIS

CC1CCC(C(C)(C)S)C(=O)C1 (centres undefined)
inactive: outcome [1] | outcome [2] | outcome [3] | outcome [4] | outcome [5] | outcome [6] | outcome [7] | outcome [8] | outcome [9] | outcome [10] | outcome [11] | outcome [12] | outcome [13] | outcome [14] | outcome [15] | outcome [16] | outcome [17]

COc1cc2c(Nc3ccc(Br)cc3F)ncnc2cc1OCC1CCN(C)CC1
inactive: outcome [1] | outcome [2] | outcome [3] | outcome [4] | outcome [5] | outcome [6] | outcome [7] | outcome [9] | outcome [10] | outcome [11] | outcome [12] | outcome [13] | outcome [14] | outcome [15] | outcome [16] | outcome [17]

Cc1cc(O)c2c(c1)C(=O)c1cccc(O)c1C2=O
inactive: outcome [1] | outcome [2] | outcome [3] | outcome [4] | outcome [5] | Potency [18] | outcome [6] | outcome [7] | outcome [19] | outcome [8] | outcome [9] | outcome [10] | outcome [11] | outcome [12] | outcome [13] | outcome [14] | outcome [15] | outcome [16] | outcome [17]

COc1cccc2sc(N)nc12
inactive: outcome [1] | outcome [2] | outcome [3] | outcome [4] | outcome [5] | Potency [18] | outcome [6] | outcome [7] | outcome [19] | outcome [8] | outcome [9] | outcome [20] | outcome [10] | outcome [11] | outcome [12] | outcome [13] | outcome [14] | outcome [15] | outcome [16] | outcome [17]

CC(=O)OCCCc1ccccc1
inactive: outcome [1] | outcome [2] | outcome [3] | outcome [4] | outcome [5] | Potency [18] | outcome [6] | outcome [7] | outcome [20] | outcome [10] | outcome [11] | outcome [12] | outcome [13] | outcome [14] | outcome [15] | outcome [16] | outcome [17]

Cc1ccccc1N1CCN(CCc2nnc3n2CCCC3)CC1
inactive: outcome [1] | outcome [2] | outcome [3] | outcome [4] | outcome [5] | outcome [6] | outcome [7] | outcome [19] | outcome [8] | outcome [10] | outcome [11] | outcome [12] | outcome [13] | outcome [14] | outcome [15] | outcome [16] | outcome [17]

BrC/C=C/CBr
inactive: outcome [1] | outcome [2] | outcome [3] | outcome [4] | outcome [5] | Potency [18] | outcome [6] | outcome [7] | outcome [20] | outcome [10] | outcome [11] | outcome [12] | outcome [13] | activity, negative = cytotoxicity [14] -4.58% [at 19 µM] | activity change, negative = inhibition [15] -16.8% [at 19 µM] | viability change, negative = cytotoxic [16] 1.78% [at 15.8 µM] | activation [17] -6.33% [at 15.8 µM]

CCN(CCC#N)c1ccccc1
inactive: outcome [1] | outcome [2] | outcome [3] | outcome [4] | outcome [5] | Potency [18] | outcome [7] | outcome [19] | outcome [9] | outcome [20] | outcome [10] | outcome [11] | outcome [12] | outcome [13] | outcome [14] | outcome [15] | outcome [16] | outcome [17]

O=C(O)c1ccccc1C(=O)OCc1ccccc1
inactive: outcome [1] | outcome [2] | outcome [3] | outcome [4] | outcome [5] | Potency [18] | outcome [6] | outcome [9] | outcome [20] | outcome [10] | outcome [11] | outcome [12] | outcome [13] | outcome [14] | outcome [15] | outcome [16] | outcome [17]

C/C=C(\C)C(=O)OCC/C=C\CC
inactive: outcome [1] | outcome [2] | outcome [3] | outcome [4] | outcome [5] | outcome [6] | outcome [7] | outcome [19] | outcome [8] | outcome [9] | outcome [20] | outcome [10] | outcome [11] | outcome [12] | outcome [13] | outcome [14] | outcome [15] | outcome [16] | outcome [17]

CCCCC(CC)CNC(=O)CC(C)OC(=O)CCC(=O)O (centres undefined)
inactive: outcome [1] | outcome [2] | outcome [3] | outcome [4] | outcome [5] | Potency [18] | outcome [6] | outcome [7] | outcome [19] | outcome [8] | outcome [9] | outcome [20] | outcome [10] | outcome [11] | outcome [12] | outcome [13] | outcome [14] | outcome [15] | outcome [16] | outcome [17]

COC(/C=C(\C)CCC=C(C)C)OC
inactive: outcome [1] | outcome [2] | outcome [3] | outcome [4] | outcome [5] | outcome [6] | outcome [7] | outcome [19] | outcome [8] | outcome [9] | outcome [20] | outcome [10] | outcome [11] | outcome [12] | outcome [13] | outcome [14] | outcome [15] | outcome [16] | outcome [17]

CCOC(=O)C(=O)c1csc(NC=O)n1
inactive: outcome [1] | outcome [2] | outcome [3] | outcome [4] | outcome [5] | Potency [18] | outcome [6] | outcome [7] | outcome [19] | outcome [8] | outcome [9] | outcome [20] | outcome [10] | outcome [11] | outcome [12] | outcome [13] | outcome [14] | outcome [15] | outcome [16] | outcome [17]

CC(C)COC(=O)COc1ccc(Cl)cc1Cl
inactive: outcome [1] | outcome [2] | outcome [3] | outcome [4] | outcome [5] | Potency [18] | outcome [6] | outcome [7] | outcome [19] | outcome [8] | outcome [20] | outcome [10] | outcome [11] | outcome [12] | outcome [13] | outcome [14] | outcome [15] | outcome [16] | outcome [17]

CCCCOC(=O)[C@@H](C)Oc1ccc(Oc2ccc(C(F)(F)F)cn2)cc1
inactive: outcome [1] | outcome [2] | outcome [3] | outcome [4] | outcome [5] | outcome [6] | outcome [7] | outcome [19] | outcome [8] | outcome [9] | outcome [20] | outcome [10] | outcome [11] | outcome [12] | outcome [13] | outcome [14] | outcome [15] | outcome [16] | outcome [17]
